Screening data as filed in PubChem.
Autofluor counter: counter-screen for toxin protease inhibitors: compound fluorescence | AID 624483 | fluorescence intensity (concentration not given with the values) | 360,000 tested, 3.1% active | compound autofluorescence counterscreen, microsphere flow cytometry; active compounds read high; in the data active means fluorescence intensity above about 16000; inconclusive means no clear call, values can overlap the other calls
BoNT-A LC inh2: BoNT A light chain protease inhibition | inhibition, % at 10 µM | 360,000 tested, 0.17% active | AID 588499 | multiplex microsphere protease substrate cleavage, flow cytometry; further: plate controls were buffer without enzyme for full effect and enzyme alone for no effect
Anthrax LF inh2: inhibitors of Bacillus anthracis lethal factor protease. P15917. multiplex microsphere protease cleavage assay, LF. inhibition, % at 10 µM. 360,000 tested, 0.12% active; further: plate controls were buffer without enzyme for full effect and enzyme alone for no effect
MazF activator: activators of E. coli MazEF toxin-antitoxin RNase | P0AE70 | FAM/BHQ RNA-DNA oligo cleavage fluorescence, 5 h | activation, % at 20 µM | 350,000 tested, 0.32% active; in the data active means activation above about 50%
Target sequence (P0AE70 whole entry, looked up): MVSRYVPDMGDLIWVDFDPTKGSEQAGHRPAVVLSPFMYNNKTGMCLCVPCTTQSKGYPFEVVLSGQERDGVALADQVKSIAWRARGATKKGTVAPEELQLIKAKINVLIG
BoNT-F LC inh: BoNT F light chain protease inhibition | Multiplex microsphere protease cleavage assay, flow cytometry | inhibition, % at 10 µM | 360,000 tested, 0.22% active; in the data active means inhibition above about 35%, passing the limit was not always enough; inconclusive means no clear call, values can overlap the other calls; further: plate controls were buffer without enzyme for full effect and enzyme alone for no effect
Numbers without * were called inactive; ? = inconclusive; nt = not tested or not shown. Compounds with a hit are over-represented: about 3.7% of the library has one in this group of screens. Unless noted, no stated cut-off is given here; in the data, active means inhibition above about 30%; inconclusive means no clear call, values can overlap the other calls; inactive means below that.

SMILES	Autofluor counter	BoNT-A LC inh2	Anthrax LF inh2	MazF activator	BoNT-F LC inh
O=C(Cn1cnc2ccccc2c1=O)NCCC(=O)N1CCN(c2ccccc2)CC1	22618*	?	-4.6	4.3	1.9
O=c1c(-c2nnc(SCc3ccc(Cl)cc3Cl)o2)cccn1Cc1ccccc1	22041*	?	0.5	-3.8	-0.7
CCOc1ccc(NCC(=O)N/N=C/C=C/c2ccccc2)cc1	2657	-0.6	-3.3	-0.9	-2.5
CN(CC(=O)Nc1ccc(C#N)cc1)Cc1ccc(Cl)cc1Cl	22298*	-0.9	-0.9	3.3	-1.0
CCOc1ccc(C(=O)NNC(=O)C2CC(=O)N(c3ccc(C)cc3)C2)cc1 (stereo not drawn)	5982	-0.6	3.0	6.3	12.7
COc1ccccc1CNC(=O)CSc1nc(-c2ccccc2)cn1N	3172	0.5	-6.3	-8.2	4.4
COc1cccc(OC)c1C(=O)N1CCN(c2c(Cc3ccccc3)c(C)nc3ncnn23)CC1	26771*	-12.6	-6.8	2.9	-15.2
O=C(c1ccc(-c2ccc(Cl)cc2)o1)N1CCN(c2ccc([N+](=O)[O-])cc2Cl)CC1	21861*	4.8	1.6	-4.6	-0.2
CC1(C(=O)Nc2cccc(Oc3ccccc3)c2)CCN1C1Cc2ccccc2C1 (stereo not drawn)	3856	-0.2	5.6	nt	0.7
O=C(Nn1c(-c2ccccc2)nc2ccccc2c1=O)C1CCC1	21456*	4.3	1.0	-0.2	4.1
CCN(CC)S(=O)(=O)c1ccc(OC)c(NC(=O)/C=C/c2ccco2)c1	5086	3.8	-3.6	0.3	34.7*
CCOC(=O)N1CCC(Nc2c(NCCN3CCN(Cc4ccccc4)CC3)c(=O)c2=O)CC1	21681*	2.5	1.0	1.2	1.9
CCOc1nc(-c2ccccc2)ncc1Oc1ccccc1	3990	-0.7	-5.5	0.2	?
CCc1nc2c(OCc3ccc(C(F)(F)F)cc3)cccn2c1N(C)C(=O)c1ccc(C)cc1	4142	-0.2	-2.5	nt	-2.4
c1ccc(NC2=NCCN2CC2CCCCCC2)cc1	3782	-1.2	-3.9	4.4	-3.2
CCOC(=O)C1CCN(Cc2ccc(F)cc2)CC1	16511*	-0.3	-0.9	-4.5	0.6
COc1ccccc1C1(CC(=O)N2CCCCC2)CCOC(C(C)C)C1 (stereo not drawn)	16312*	0.2	2.8	-1.9	-1.6
Cn1c(NCc2cccnc2)nc2cc(-c3cccc(C(=O)NCCO)c3)sc2c1=O	3770	-0.5	-8.3	nt	-2.3
c1ccc(-c2nc(C3CCCCC3)c3ccccc3n2)cc1	3636	-0.1	-9.8	-1.1	-6.2
Cc1ccc(N2C(=O)[C@@H]3Cc4ccccc4CN3C2=O)cc1	21075*	1.7	-15.2	6.2	3.2
CCOc1ccc(OCC)c(NC(=O)CN2CCC(NC(=O)c3cccc(F)c3)CC2)c1	20291*	-0.3	-1.8	3.6	-3.8
CCOC(=O)c1cn(Cc2ccccc2)nc1-c1ccccc1	5933	-1.0	-1.9	-7.0	-2.4
OCCN1CCN(c2nccn3ccnc23)CC1	3753	0.2	-0.2	nt	6.4
O=C1CC(c2ccco2)CC(O)=C1C=Nc1ccc(Br)cc1 (stereo not drawn)	4173	0.1	-3.5	-3.9	-7.1
O=C(Nc1ccc(F)cc1)C1CCN(c2nnnn2-c2ccccc2)CC1	19751*	?	2.3	-4.2	1.4
SMILES	Autofluor counter	BoNT-A LC inh2	Anthrax LF inh2	MazF activator	BoNT-F LC inh
Cc1ccc2c(c1)CO[C@@]21O[C@H](CCO)C[C@H](O)[C@H]1O	3374	-0.2	-1.0	9.4	-4.8
CCOc1ccc(C(=O)NCC(=O)N2CC=C(c3ccccc3)CC2)cc1OCC	6231	-1.3	-3.6	0.3	0.3
CC(=O)c1cccc(NC(=O)c2ccco2)c1	3203	0.2	1.3	-1.0	4.6
Cn1c(=O)c(Nc2ccc(O)cc2)c2c3c(cccc31)C(=O)c1ccccc1-2	1738	1.5	-4.8	64.5*	2.7
CC(Sc1nc2ccccc2[nH]1)C(=O)O (stereo not drawn)	23428*	1.3	1.2	2.5	5.0
Clc1cccc(Cl)c1CSc1cc2c(nn1)-c1ccccc1CC2	22710*	2.1	1.0	-0.8	3.7
COc1ccc(C2=NOC(C(=O)NC(C)(C)C)C2)cc1 (stereo not drawn)	22564*	1.3	-1.7	2.2	1.2
Cc1ccc(C(=O)C2CCN(CC(=O)Nc3ccc4c(c3)OCCO4)CC2)cc1	23981*	0.6	-0.1	0.3	-3.4
O=S(=O)(Cc1ccccc1)N1CCC(c2nc(-c3cccs3)no2)CC1	18652*	?	-5.6	-0.7	7.9
O=C(NCC1CCCCC1)c1ccco1	22013*	?	0.5	2.0	-4.4
CN1OC[C@@H]2CN(Cc3ccc4c(c3)OCO4)[C@H](c3ccc(N4CCCCC4)cc3)C[C@@H]21	23460*	-14.6	-21.9	nt	15.4
O=C(Nc1ccc(Cl)cc1Cl)c1n[nH]c(Cn2cncn2)n1	20568*	?	2.8	5.7	-2.9
CSC(=NS(=O)(=O)c1ccccc1)NNC(=O)c1c(-c2c(Cl)cccc2Cl)noc1C	5863	0.0	2.8	nt	1.3
N#Cc1ccccc1NC(=O)CNc1ccccc1N1CCCCC1	22615*	?	-4.1	-4.5	-3.5
O=C1NC[C@@H](CCCCN2C[C@H](Cc3ccccc3)N(CC3CCCCC3)C(=O)C2=O)N(CC2CCCCC2)C1=O	5794	-0.7	-1.5	nt	-3.0
O=C(c1c(F)cccc1F)N1CCCC(c2nc(-c3cccs3)no2)C1 (stereo not drawn)	3680	-2.8	-19.7	8.7	-23.1
Cn1c(-c2ccccc2)cnc1NCc1ccc(F)cc1	4574	-6.6	-0.8	11.5	?
O=C(CN1CCc2ccccc2C1)NCc1ccco1	19256*	3.1	-8.0	1.1	2.8
CCCCC1Cc2[nH][nH]c(=O)c2C(c2ccc(Cl)cc2)O1 (stereo not drawn)	5893	-0.2	0.0	nt	-8.0
COC(=O)c1ccc(Cn2nc(-c3cc(C)ccc3C)ccc2=O)cc1	4043	0.0	-13.2	5.4	-10.6
COc1cccc(CN2CCC2(C)C(=O)Nc2ccc3c(c2)CCN3C(C)=O)c1F (stereo not drawn)	3875	-0.6	1.3	nt	4.6
CCCc1nc2sc3ccccc3c(=O)c2c(=O)n1Cc1ccc(OC)cc1	3846	-2.4	-7.3	-9.3	?
COc1cc2c(cc1OC)C1=CC(=O)C(=O)N1C(C)(C)C2	3365	1.3	0.9	54.9*	-0.7
Cc1nn(Cc2ccc(Cl)cc2)c(C)c1NC(=O)/C=C/c1cnn(C)c1	2490	-0.3	0.4	1.1	-4.4
Clc1ccsc1-c1ccnc(-n2cccc2)n1	3262	-0.3	-2.9	-0.3	-3.0
SMILES	Autofluor counter	BoNT-A LC inh2	Anthrax LF inh2	MazF activator	BoNT-F LC inh
COc1ccc(CNC(=O)CCNS(=O)(=O)c2ccc(Cl)cc2)cc1	4631	0.1	-2.7	3.1	0.5
O=c1cc(-c2ccccc2)[nH]n1-c1ccccc1	3612	-0.2	-8.8	5.4	2.2
COc1cccc(C2C(C(=O)Nc3cccnc3)=C(C)Nc3nnnn32)c1OC (stereo not drawn)	4340	0.2	1.5	10.8	0.8
FC(F)(F)c1cccc(CON=C2CCN(c3ncc(C(F)(F)F)cc3Cl)CC2)c1	19810*	0.3	1.3	-12.0	-1.1
CCc1nc(NCc2ccccn2)c2oc3ccccc3c2n1	3285	-0.1	0.8	7.2	-5.7
Cn1c(-c2ccc(F)cc2)cnc1NCc1cccc(F)c1	4025	-0.4	-1.2	5.8	4.3
CC(C)(C)NC(=O)C1(C)CCC(=O)N1C1CCN(Cc2ccccc2)CC1 (stereo not drawn)	5960	-1.0	-5.6	nt	-2.7
